About 1,100 (46%) of roughly 2,400 compounds were called active. The set was probably picked from earlier hits. Not all results are given here. Unmarked numbers belong to inactive results.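 The calls were made as follows: active = inhibition above the run cutoff, the mean inhibition of all test compounds plus 3 SD (cut at about 49% in these data); inactive = the rest.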
The compounds below were run against Trace amine-associated receptor 1 (Homo sapiens) (UniProt Q96RJ0) (assay: TAAR1 desensitization by agonist hits, confirmation, counter-screen for TAAR1 agonist project, cell-based, fluorescence, tachyphylaxis (AID 651951;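 also: beta-PEA stimulus applied at its EC80; loss of beta-PEA calcium signal after compound pretreatment read as receptor desensitization; 0% = DMSO with beta-PEA at EC80 and 100% = DMSO alone without agonist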)). Conditions: CHO RD-HGA16 hTAAR1, Fluo-8 calcium, beta-PEA response inhibition; at 3 µM; active compounds read high.
Sequence of Trace amine-associated receptor 1 (Homo sapiens) (Q96RJ0 whole entry, looked up): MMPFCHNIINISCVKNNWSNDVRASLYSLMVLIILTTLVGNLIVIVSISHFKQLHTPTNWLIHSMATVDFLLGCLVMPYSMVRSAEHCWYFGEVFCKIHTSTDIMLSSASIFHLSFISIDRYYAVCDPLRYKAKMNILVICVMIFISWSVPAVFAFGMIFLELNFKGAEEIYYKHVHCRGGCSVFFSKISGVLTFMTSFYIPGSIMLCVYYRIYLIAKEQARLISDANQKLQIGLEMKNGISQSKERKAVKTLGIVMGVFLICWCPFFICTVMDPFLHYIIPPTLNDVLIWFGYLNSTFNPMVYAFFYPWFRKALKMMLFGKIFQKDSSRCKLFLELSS

Row | Structure (SMILES) | inhibition
1 | Nc1cc(OC(=O)c2ccccc2Br)nn1S(=O)(=O)c1ccccc1 | 11.7%
2 | S=C(NCCCc1cnc[nH]1)NCCCN(Cc1ccc(Cl)c(Cl)c1)c1ccc(Br)cn1 | 59.7% (active)
3 | Nc1cccc2c1C(=O)N(Cc1nnc(-c3ccccc3Br)o1)C2=O | 26.5%
4 | COc1ccc(Cl)cc1C(=O)NNC(=S)NC(=O)/C=C/c1ccco1 | 67.7% (active)
5 | c1ccc(Nc2nc(N3CCOCC3)c3ccccc3n2)cc1 | 93% (active)
6 | CCC(c1nnnn1Cc1ccco1)N(CCc1ccccc1)Cc1cc2ccc(OC)cc2[nH]c1=O (centres undefined) | 13.2%
7 | CSc1nc(N)c(C#N)c(-c2ccccc2Cl)c1C#N | 24.1%
8 | CN(C)CCCN(C(=O)c1ccc(S(=O)(=O)N2CCCCCC2)cc1)c1nc2ccc(Br)cc2s1 | 41.1%
9 | O=C(NCCc1ccccc1)C(=O)NCC1OCCN1S(=O)(=O)c1cccs1 (centres undefined) | 36.3%
10 | Cc1cccc(NC(=O)C(C)N2C(=O)C3C4CC(C(Br)C4Br)C3C2=O)c1 (centres undefined) | 52.5% (active)
11 | CCC(c1nnnn1Cc1ccco1)N(CCc1ccccc1)Cc1cc2cccc(C)c2[nH]c1=O (centres undefined) | 20.6%
12 | CCCc1cc(C(=O)Nc2ccc(C(=O)OC)cc2)cs1 | 11%
13 | COc1ccc(OC)c(NC(=S)N2CCc3ccccc3C2)c1 | 40.2%
14 | CCc1ccccc1S(=O)(=O)Cc1ccc(C(=O)NCCc2ccccc2)o1 | 77.1% (active)
15 | S=C(Nc1ccc(Br)cc1)NC1CCN(Cc2ccccc2)CC1 | 48.3%
16 | CCCOc1ccc(-c2c(C(=O)N/N=C/c3ccco3)nnn2-c2nonc2N)cc1 | 13.2%
17 | O=Cc1c(NCCc2cccc(F)c2)c2ccccc2[nH]c1=O | 36.8%
18 | CCc1ccc(-c2nn(-c3ccccc3)cc2CSC(=N)N)cc1 | 25.1%
19 | NC[C@H](Cc1ccccc1)NCCc1cc(C(F)(F)F)cc(C(F)(F)F)c1 | 12.9%
20 | CCCCOc1ccc(CSC(=N)N)cc1[N+](=O)[O-] | 12.3%
21 | O=C(N[C@H](C(=O)N1CCC[C@H]1C(=O)NCCc1ccccc1Cl)c1ccccc1)c1ccccc1 | 85.5% (active)
22 | COc1cc(OC)c(-n2cc(-c3ccc(Cl)cc3)[nH]c2=O)cc1Cl | 79.8% (active)
23 | CN(C(=O)CN(CCO)CC(=O)N(C)C(C)(C)Cc1ccccc1)C(C)(C)Cc1ccccc1 | 94.8% (active)

Row | Structure (SMILES) | inhibition
24 | Nc1nonc1-n1nnc(C(=O)N/N=C/c2ccc(Cl)cc2)c1-c1ccc2c(c1)OCO2 | 37.8%
25 | Cc1cc(C)c2cc(C#N)c(N3CCNCC3)nc2c1 | 79.8% (active)
26 | CCCCC(=O)NNC(=S)NC(=O)C(c1ccccc1)c1ccccc1 | 107% (active)
27 | O=C1C=C(c2ccc(Cl)cc2)C(=O)N1Nc1ccccc1 | 72.8% (active)
28 | COc1ccc(C(=O)CN2C(=O)NC(C)(c3ccc(C)cc3)C2=O)cc1OC (centres undefined) | 10.7%
29 | O=C1CCCN2N=C(SCC(=O)Nc3ccc(Br)cc3)SC2=N1 | 36.4%
30 | Cc1ccc(NC(=O)CCN2CCc3ccccc3C2)cc1 | 78% (active)
31 | COc1ccc(C(=O)NNC(=S)NC(=O)c2ccccc2)cc1 | 76.1% (active)
32 | CCCc1ccc(OCC(=O)NNC(=S)NC(=O)c2ccco2)cc1 | 71.9% (active)
33 | Cc1cc2nc3c(=O)[nH]c(=O)nc-3n(C[C@H](O)[C@H](O)[C@H](O)CO)c2cc1C | 53.2% (active)
34 | c1ccc(-c2csc(N3CCc4ccccc4C3)n2)cc1 | 15.3%
35 | CC(Oc1ccc(Cl)cc1)C(=O)OCC(=O)Nc1ncc(Cl)cc1Cl (centres undefined) | 7.27%
36 | O=C(c1noc2c1CCCC2)N1CCc2ccccc2C1 | 5.47%
37 | c1ccc2c(c1)C(=NC1CCCCC1)NC2=NC1CCCCC1 | 42.2%
38 | COc1ccc(C(=O)NC(=S)NNC(=O)CCc2ccccc2)cc1 | 68.4% (active)
39 | CN(C)CCCN(C(=O)c1ccc(S(=O)(=O)N2CCCc3ccccc32)cc1)c1nc2ccc(F)cc2s1 | 53.1% (active)
40 | Cc1ccccc1NC(=S)NC(=O)Cc1ccc(Cl)cc1 | 81.5% (active)
41 | COc1ccc(C(N)c2csc(NC(=O)Nc3cccc(C(F)(F)F)c3)n2)cc1 (centres undefined) | 44.9%
42 | CCCCCc1c(-c2ccc(OC)c(OC)c2)ncn1CCc1ccccc1OC | 97.1% (active)
43 | Fc1ccc(NC(=S)N2CCc3[nH]c4ccccc4c3C2)cc1 | 28.1%
44 | COc1ccc(OC)c(C(c2nnnn2C(C)(C)C)N2CCc3ccccc3C2)c1 (centres undefined) | 17.8%
45 | CCOc1ccc(Br)cc1CSC(=N)N | 67% (active)
46 | COc1ccc2cc(-c3[nH]ncc3CNCCn3nc(C)cc3C)ccc2c1 | 13%

Row | Structure (SMILES) | inhibition
47 | CCCCc1c(-c2ccc(Cl)cc2)ncn1CCc1ccccc1OC | 83.4% (active)
48 | Cc1cc(=O)oc2c(C)c(OCC(=O)NCCN3CCOCC3)ccc12 | 2.28%
49 | O=C(NCCc1ccccc1)/C(=C\c1ccc([N+](=O)[O-])cc1)NC(=O)c1ccccc1 | 7.67%
50 | C#CCOc1ccc(/C=C2/C(=O)NN(c3ccccc3)C2=O)cc1OC | 39%
51 | COC(=O)c1[nH]c2cccc(C)c2c1NC(=O)CN1CCCc2ccccc21 | 35.7%
52 | CCCCc1c(-c2ccc(Br)cc2)ncn1CCc1ccccc1OC | 49.3% (active)
53 | CCCn1c(O)c(CN2CCCC(C)C2)c(C)c(C#N)c1=O (centres undefined) | 55.8% (active)
54 | O=C(Nc1ccc(Cl)cc1)N1CCc2[nH]c3ccccc3c2C1 | 12.4%
55 | N#Cc1ccc(OCCCN2CCC(C(O)(c3ccccc3)c3ccccc3)CC2)c(F)c1 | 23.9%
56 | NC(c1ccccc1)c1csc(NC(=O)Nc2cccc(C(F)(F)F)c2)n1 (centres undefined) | 50.7% (active)
57 | Cc1ccc(Sc2cc(N3CCOCC3)nc(-c3ccccc3)n2)cc1 | 7.49%
58 | COc1cc(OC)cc(C(=O)N[C@H](C(=O)OCC(=O)NC(C)c2ccccc2)C(C)C)c1 (some centres undefined) | 12.6%
59 | CN(C)c1ccc(/C=C2\NC(=S)N(Cc3ccccc3)C2=O)cc1 | 63.9% (active)
60 | NC(=O)C1=C[C@H](c2csc3ccccc23)C[C@H](OCc2ccc(CO)cc2)O1 | 50.8% (active)
61 | O=C(Nc1cccc(NC(=O)c2ccc(Br)cc2)c1)c1ccccc1 | -9.63%
62 | COc1ccc(C(=O)NC(=S)NNC(=O)c2c(-c3ccccc3)noc2C)cc1 | 29.8%
63 | CC(C)(C)CC(=O)Nc1nc(C(N)Cc2ccc(C(F)(F)F)cc2)cs1 (centres undefined) | 58.9% (active)
64 | O=C(COC(=O)Cc1ccccc1F)NCCc1ccccc1 | 86% (active)
65 | O=C(Nc1ccccc1)Nc1nnc(COc2ccccc2F)s1 | 72.4% (active)
66 | CCCCCCCCCCOC(=O)Cn1c(COc2ccc(C)cc2)[n+](C)c2ccccc21 | 102% (active)
67 | S=C(NCCc1ccccc1)N1CCn2cccc2C1c1ccncc1 (centres undefined) | 83.2% (active)
68 | O=C(Cc1ccc(Cl)cc1)NC(=S)Nc1ccccc1O | 106% (active)
69 | O=C(CCCN=C1NS(=O)(=O)c2ccccc21)OCC(=O)c1ccc(F)c(F)c1 | 37.4%

Row | Structure (SMILES) | inhibition
70 | O=[N+]([O-])c1cc(S(=O)(=O)NCCc2ccccn2)ccc1Cl | 39%
71 | O=C(O)C1C2C=CC(O2)C1C(=O)NCCc1cccc(Cl)c1 (centres undefined) | 92.1% (active)
72 | COCCCn1c(Cc2csc(Nc3cccc(Cl)c3)n2)nnc1SCC(=O)OC1CCCCC1 | -2.24%
73 | CC(Oc1ccc2ccccc2c1)C(=O)NNC(=S)NC(=O)c1ccco1 (centres undefined) | 70.9% (active)
74 | CCOC(=O)Cc1csc(NC(=O)Nc2ccccc2)n1 | 28.9%
75 | CCCCCc1c(Cc2ccccc2)ncn1CCc1ccccc1OC | 88.8% (active)
76 | O=C(Nc1ccncc1)Nc1ccc(F)cc1 | 76.4% (active)
77 | O=C1CCCC(O)=C1C=NCCc1ccccc1 | 32.1%
78 | CCCCCC(=O)NC(=S)NNC(=O)c1ccc([N+](=O)[O-])cc1 | 61% (active)
79 | Cc1onc(-c2ccccc2)c1C(=O)NNC(=S)NC(=O)c1ccc(F)cc1 | 65.3% (active)
80 | Nc1c(NCCc2ccccc2)c2ccccc2oc1=O | 53.6% (active)
81 | Cc1ccc(O)c(NC(=S)NC(=O)COc2ccc(Br)cc2)c1 | 104% (active)
82 | O=C(/C=C/[C@H]1O[C@@H](n2cnc3c(NC(=O)c4ccccc4)ncnc32)[C@H](O)[C@@H]1O)NCc1ccccc1 | -5.17%
83 | CC(NC(=O)c1cc(-c2ccccc2)on1)c1ccccc1 (centres undefined) | 51.1% (active)
84 | Cc1ccn2c(=O)c(C(=O)NCCC3=CCCCC3)c(O)nc2c1 | 65.7% (active)
85 | Cc1ccc(Cl)cc1N1CCN(C(=O)c2cccc3c(=O)c(C)c(-c4ccccc4)oc23)CC1 | 80.9% (active)
86 | COc1cccc(N(CC(=O)N2CCc3ccccc3C2)S(C)(=O)=O)c1 | 15.3%
87 | Nc1c(C(=O)c2cccs2)sc2nsc(SCCN3CCCCC3)c12 | 60.8% (active)
88 | Cn1c(=O)c(=O)n(C)c2cc(S(=O)(=O)NCCc3ccccc3)ccc21 | 73.1% (active)
89 | c1ccc(C2CNCc3c2ccc2ccccc32)cc1 (centres undefined) | 95.2% (active)
90 | CCCC1CCC(=NNC(=S)NCCc2ccccc2)CC1 (centres undefined) | 51.7% (active)
91 | COc1ccc(CC(N)c2csc(NC(=O)Cc3ccccc3)n2)cc1 (centres undefined) | 23.6%
92 | CCCCCc1c(-c2cccc(Br)c2)ncn1CCc1ccccc1OC | 20.5%

Row | Structure (SMILES) | inhibition
93 | OC(CNCCc1ccc(Cl)cc1Cl)COc1ccccc1 (centres undefined) | 79.2% (active)
94 | COc1cccc(-c2cnc(OC(C)(C)C)nc2OC(C)(C)C)c1 | 3.93%
95 | O=C(Nc1ccc(F)cc1)Nc1nnc([C@H]2C[C@H](O)[C@@H](CO)O2)s1 | 25.5%
96 | C[C@H](NC(=O)c1ccccc1)C(=O)OCC(=O)c1c[nH]c2ccccc12 | 79.2% (active)
97 | CCN(CC)c1ccc2oc(=O)c(C)nc2c1 | 25.7%
98 | O=C(CSc1nc(-c2ccco2)cc(C(F)(F)F)n1)NCc1cccs1 | -5.52%
99 | CCC(C(=O)Nc1ccc(C(C)C)cc1)c1ccccc1 (centres undefined) | 103% (active)
100 | O=C(NNC(=S)NC(=O)c1cn(-c2ccccc2)nc1-c1ccccc1)c1ccncc1 | 79.3% (active)
101 | CC(=O)Oc1ccc(Cn2c(C)c(C(=O)NCc3ccc(C#N)cc3)sc2=O)cc1 | 72.9% (active)
102 | COc1ccc2c(c1)OC(O)(C(F)(F)C(F)F)CC2=O (centres undefined) | 11.2%
103 | c1ccc2c(c1)OCC(CNc1ncnc3nc[nH]c13)O2 (centres undefined) | 106% (active)
104 | Cc1ccccc1-c1nc(CS(=O)(=O)CC(=O)N2CCc3ccccc3C2)c(C)o1 | 25.5%
105 | CCc1c(-c2ccccc2OC)ncn1CCc1ccccc1OC | 39.8%
106 | Cc1ccc(S(=O)(=O)N(CC(=O)N2CCc3ccccc3C2)c2cccc(Cl)c2)cc1 | 29.8%
107 | Cc1c(CNCCc2ccccc2)c(C(=O)O)c(C)n1-c1ccccc1 | 53.7% (active)
108 | O=c1cnnc(Nc2ccccc2)[nH]1 | 60.1% (active)
109 | CCCSc1nc2c(c(=O)n(C)c(=O)n2C)n1Cc1ccc(C)cc1 | 37.9%
110 | Nc1nnn(CC(=O)N/N=C/c2ccccc2)n1 | 17.8%
111 | NC(Cc1ccccc1)c1csc(Nc2cc(Oc3ccccc3)ncn2)n1 (centres undefined) | 65.7% (active)
112 | Oc1ccc2ccc3cccc[n+]3c2c1 | 19.6%
113 | CC(=O)Nc1ccccc1Sc1ccc2c3c(cccc13)C(=O)N(c1ccc(C)cc1)C2=O | 5.11%
114 | COc1ccc(NC(=O)C(=O)NCC(c2ccco2)N2CCc3ccccc3C2)cc1 (centres undefined) | -6.26%

— PubChem BioAssay AID651951 (The Scripps Research Institute Molecular Screening Center, 2012)
